Source: PubChem BioAssay (NCI)
The panel holds about 83,000 compounds, 20% with a hit somewhere; the sample as a whole holds those more often.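 Single-concentration screen, 48 h exposure, 96-well plates. Endpoint: percent growth. Below 10 = active.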 Calls of active or inactive are those of the source.

System: MDA-MB-468 breast
Assay: NCI-60 one-dose screen, 48 h (100 = growth as untreated, 0 = no growth, -100 = all killed)
Conditions: 10 µM unless noted

Compound	growth
O=C(NCCCCNC(=O)OCc1ccc2c(Cl)cc(Cl)c(O)c2n1)OCc1ccc2c(Cl)cc(Cl)c(O)c2n1	-5.78% (active)
CN1CCN(c2cc3c(cc2F)c(=O)c(C(=O)O)cn3-c2ccc(F)cc2)CC1	110% (inactive)
CCCCCCC(O)(c1ccc(F)cc1)C(CN1CCOCC1)c1ccccc1 (stereo not drawn)	28% (inactive)
